Assay results reported in PubChem BioAssay (NCATS).
Results filed as inconclusive are left out. A number with no mark means an inactive call. Active and inactive are the calls of the source. Calls come from the whole dose curve; as a rule, active = well fitted inhibition curve with a large enough effect; inconclusive = small, poorly fitted or top-dose-only effect; inactive = flat fitted curve, though single readings scatter.

System: CP335
Assay: qHTS profiling for inhibitors of Plasmodium falciparum proliferation (AID 504749); note: nearly all actives have a fitted effect of over 60% in size;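 for activity, negative = inhibition: 0% = DMSO vehicle and full inhibition = artemisinin control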
Details: P. falciparum in erythrocytes, SYBR Green DNA, 72 h; series mostly up to 28.7 µM; activity, negative = inhibition: at the top concentration
Procedure, shortened: (§1)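 Each compound contacts P. falciparum-infected red blood cells for 72 h at 37 C; lysis buffer (Tris, EDTA, saponin, Triton X, SYBR Green I) is added and fluorescence measured next morning; values normalized to controls.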
Potency is the fitted concentration of half-maximal effect.

| SMILES | activity, negative = inhibition | Potency |
| --- | --- | --- |
| CN1C(C(=O)Nc2ccccn2)C(=O)c2sc(Cl)cc2S1(=O)=O (stereo not drawn) | 3.63% | – |
| CC(CC=O)CCCC(C)(C)O (stereo not drawn) | 2.54% | – |
| O=S(=O)(O)CC(S)CS (stereo not drawn) | 0.239% | – |
| CO/N=C(\C(=O)N[C@@H]1C(=O)N2C(C(=O)[O-])=C(C[n+]3cccc4c3CCC4)CS[C@H]12)c1csc(N)n1 | 0.0174% | – |
| NCCO/C=C/[C@H](N)C(=O)O | 7.15% | – |
| CCCCCCCCCCCC(=O)N(CCO)CCO | 5.2% | – |
| CC(C)(COP(=O)(O)OP(=O)(O)OC[C@H]1O[C@@H](n2cnc3c(N)ncnc32)[C@H](O)[C@@H]1OP(=O)(O)O)C(O)C(=O)NCCC(=O)NCCS (stereo partly drawn) | 6.04% | – |
| O=P(O)(O)CP(=O)(O)O | 4.91% | – |
| CC(C)(Oc1ccc(C2CCCc3ccccc32)cc1)C(=O)O (stereo not drawn) | 0.398% | – |
| CC(C)(CO)[C@@H](O)C(=O)NCCC(=O)NCCSSCCNC(=O)CCNC(=O)[C@H](O)C(C)(C)CO | 1.25% | – |
| CCCOC(=O)c1ccccc1O | 4.35% | – |
| C[Si](C)(C)O[Si](C)(C)C | -2.39% | – |
| CC1C(=O)CC2C3(C)CCC2(C(C)C(=O)O)C(=O)C13 (stereo not drawn) | 6.06% | – |
| C/C=C/C=C/C(=O)O | 4.03% | – |
| O=C(O)CCC/C=C\C[C@@H]1[C@@H](/C=C/[C@@H](O)COc2cccc(C(F)(F)F)c2)[C@H](O)C[C@@H]1O | -3.33% | – |
| O=C(O)[C@H]1CN(C/C=C/P(=O)(O)O)CCN1 | 0.516% | – |
| O=C(O)[C@H]1C(=CCO)O[C@H]2CC(=O)N12 | -1.66% | – |
| CCCC(=O)O | 5.09% | – |
| OC[C@H]1O[C@@H]2O[C@H]3[C@H](O)[C@@H](O)[C@@H](O[C@H]4[C@H](O)[C@@H](O)[C@@H](O[C@H]5[C@H](O)[C@@H](O)[C@@H](O[C@H]6[C@H](O)[C@@H](O)[C@@H](O[C@H]7[C@H](O)[C@@H](O)[C@@H](O[C@H]1[C@H](O)[C@H]2O)O[C@@H]7CO)O[C@@H]6CO)O[C@@H]5CO)O[C@@H]4CO)O[C@@H]3CO | 8.48% | – |
| Cc1c(Cl)cccc1Nc1ncccc1C(=O)O | -1.14% | – |

| SMILES | activity, negative = inhibition | Potency |
| --- | --- | --- |
| CCc1ncnc2cc(OC)c(OC)cc12 | -0.162% | – |
| CC/C(=C(/CC)c1ccc(OP(=O)(O)O)cc1)c1ccc(OP(=O)(O)O)cc1 | 11.2% | – |
| Cc1cccc(Nc2ncccc2C(=O)O)c1C | 0.0708% | – |
| CC1=CC(=C(c2ccc(N)cc2)c2ccc(N)cc2)C=CC1=N | – | 2130 nM (active) |
| ClC(Cl)Cl | -1.91% | – |
| O=C(O)COc1ccc(CCNS(=O)(=O)c2ccccc2)s1 | 1.08% | – |
| C=Cc1ccc(S(=O)(=O)O)cc1 | 0.908% | – |
| CCCCO | 1.13% | – |
| CC(C)(C)c1ccc2c(S(=O)(=O)O)c(C(C)(C)C)ccc2c1 | -0.1% | – |
| CNC(=O)OCc1cccc(COC(=O)NC)n1 | 8.6% | – |
| O=C(NCCNCC(O)COc1ccc(O)cc1)N1CCOCC1 (stereo not drawn) | -10.4% | – |
| C=CC(C)(O)CC/C=C(\C)CCC=C(C)C (stereo not drawn) | 4.34% | – |
| CO[C@H]1C[C@@H]2CC[C@@H](C)[C@@](O)(O2)C(=O)C(=O)N2CCCC[C@H]2C(=O)O[C@H]([C@H](C)C[C@@H]2CC[C@@H](OC(=O)C(C)(CO)CO)[C@H](OC)C2)CC(=O)[C@H](C)/C=C(\C)[C@@H](O)[C@@H](OC)C(=O)[C@H](C)C[C@H](C)/C=C/C=C/C=C/1C | -0.972% | – |
| CNC(=O)c1c(I)c(C(=O)NCC(=O)Nc2c(I)c(C(=O)O)c(I)c(C(=O)NCCO)c2I)c(I)c(N(C)C(C)=O)c1I | 2.99% | – |
| O=C(NNCS(=O)(=O)O)c1ccncc1 | -0.0382% | – |
| COc1cc2c(cc1OC)[C@@H](Cc1cc(OC)c(OC)c(OC)c1)[N+](C)(CCCOC(=O)CC/C=C/CCC(=O)OCCC[N+]1(C)CCc3cc(OC)c(OC)cc3[C@H]1Cc1cc(OC)c(OC)c(OC)c1)CC2 (stereo partly drawn) | 5.28% | – |
| CCCCCCCCCCCCCCCCCC[N+](C)(C)CCC[Si](OC)(OC)OC | 2.93% | – |
| Nc1ncnc2c1ncn2CCOCP(=O)(O)O | 5.69% | – |
| CC1=C(/C=C/C(C)=C/C=C/C(C)=C/C(=O)Oc2c(C)c(C)c3c(c2C)CC[C@@](C)(CCC[C@H](C)CCC[C@H](C)CCCC(C)C)O3)C(C)(C)CCC1 | 0.185% | – |

System: DFO2036
Assay: as above
Details: P. falciparum in erythrocytes, SYBR Green DNA, 72 h; series mostly up to 28.7 µM; activity, negative = inhibition: at the top concentration
Procedure, shortened: as §1

| SMILES | activity, negative = inhibition | Potency |
| --- | --- | --- |
| CN1C(C(=O)Nc2ccccn2)C(=O)c2sc(Cl)cc2S1(=O)=O (stereo not drawn) | -0.471% | – |
| CC(CC=O)CCCC(C)(C)O (stereo not drawn) | 6.2% | – |
| O=S(=O)(O)CC(S)CS (stereo not drawn) | 1.9% | – |
| CO/N=C(\C(=O)N[C@@H]1C(=O)N2C(C(=O)[O-])=C(C[n+]3cccc4c3CCC4)CS[C@H]12)c1csc(N)n1 | 10.7% | – |
| NCCO/C=C/[C@H](N)C(=O)O | 23.6% | – |
| CCCCCCCCCCCC(=O)N(CCO)CCO | 6.43% | – |
| CC(C)(COP(=O)(O)OP(=O)(O)OC[C@H]1O[C@@H](n2cnc3c(N)ncnc32)[C@H](O)[C@@H]1OP(=O)(O)O)C(O)C(=O)NCCC(=O)NCCS (stereo partly drawn) | 2.31% | – |
| O=P(O)(O)CP(=O)(O)O | 18.9% | – |
| CC(C)(Oc1ccc(C2CCCc3ccccc32)cc1)C(=O)O (stereo not drawn) | 8.73% | – |
| CC(C)(CO)[C@@H](O)C(=O)NCCC(=O)NCCSSCCNC(=O)CCNC(=O)[C@H](O)C(C)(C)CO | -2.21% | – |
| CCCOC(=O)c1ccccc1O | 4.49% | – |
| C[Si](C)(C)O[Si](C)(C)C | 8.51% | – |
| CC1C(=O)CC2C3(C)CCC2(C(C)C(=O)O)C(=O)C13 (stereo not drawn) | -1.31% | – |
| C/C=C/C=C/C(=O)O | -5.45% | – |
| O=C(O)CCC/C=C\C[C@@H]1[C@@H](/C=C/[C@@H](O)COc2cccc(C(F)(F)F)c2)[C@H](O)C[C@@H]1O | -5.49% | – |
| O=C(O)[C@H]1CN(C/C=C/P(=O)(O)O)CCN1 | 12.6% | – |
| O=C(O)[C@H]1C(=CCO)O[C@H]2CC(=O)N12 | 1.13% | – |
| CCCC(=O)O | 1.16% | – |
| OC[C@H]1O[C@@H]2O[C@H]3[C@H](O)[C@@H](O)[C@@H](O[C@H]4[C@H](O)[C@@H](O)[C@@H](O[C@H]5[C@H](O)[C@@H](O)[C@@H](O[C@H]6[C@H](O)[C@@H](O)[C@@H](O[C@H]7[C@H](O)[C@@H](O)[C@@H](O[C@H]1[C@H](O)[C@H]2O)O[C@@H]7CO)O[C@@H]6CO)O[C@@H]5CO)O[C@@H]4CO)O[C@@H]3CO | 6.4% | – |
| Cc1c(Cl)cccc1Nc1ncccc1C(=O)O | 9.63% | – |

| SMILES | activity, negative = inhibition | Potency |
| --- | --- | --- |
| CCc1ncnc2cc(OC)c(OC)cc12 | 2.54% | – |
| CC/C(=C(/CC)c1ccc(OP(=O)(O)O)cc1)c1ccc(OP(=O)(O)O)cc1 | 5.96% | – |
| Cc1cccc(Nc2ncccc2C(=O)O)c1C | -0.413% | – |
| CC1=CC(=C(c2ccc(N)cc2)c2ccc(N)cc2)C=CC1=N | – | 2820 nM (active) |
| ClC(Cl)Cl | -11.1% | – |
| O=C(O)COc1ccc(CCNS(=O)(=O)c2ccccc2)s1 | 11.3% | – |
| C=Cc1ccc(S(=O)(=O)O)cc1 | 3.54% | – |
| CCCCO | 2.67% | – |
| CC(C)(C)c1ccc2c(S(=O)(=O)O)c(C(C)(C)C)ccc2c1 | 6.45% | – |
| CNC(=O)OCc1cccc(COC(=O)NC)n1 | 9.52% | – |
| O=C(NCCNCC(O)COc1ccc(O)cc1)N1CCOCC1 (stereo not drawn) | 7.22% | – |
| C=CC(C)(O)CC/C=C(\C)CCC=C(C)C (stereo not drawn) | 1.63% | – |
| CO[C@H]1C[C@@H]2CC[C@@H](C)[C@@](O)(O2)C(=O)C(=O)N2CCCC[C@H]2C(=O)O[C@H]([C@H](C)C[C@@H]2CC[C@@H](OC(=O)C(C)(CO)CO)[C@H](OC)C2)CC(=O)[C@H](C)/C=C(\C)[C@@H](O)[C@@H](OC)C(=O)[C@H](C)C[C@H](C)/C=C/C=C/C=C/1C | -6.38% | – |
| CNC(=O)c1c(I)c(C(=O)NCC(=O)Nc2c(I)c(C(=O)O)c(I)c(C(=O)NCCO)c2I)c(I)c(N(C)C(C)=O)c1I | 2.33% | – |
| O=C(NNCS(=O)(=O)O)c1ccncc1 | 12.1% | – |
| COc1cc2c(cc1OC)[C@@H](Cc1cc(OC)c(OC)c(OC)c1)[N+](C)(CCCOC(=O)CC/C=C/CCC(=O)OCCC[N+]1(C)CCc3cc(OC)c(OC)cc3[C@H]1Cc1cc(OC)c(OC)c(OC)c1)CC2 (stereo partly drawn) | -3.59% | – |
| CCCCCCCCCCCCCCCCCC[N+](C)(C)CCC[Si](OC)(OC)OC | 1.26% | – |
| Nc1ncnc2c1ncn2CCOCP(=O)(O)O | 5.31% | – |
| CC1=C(/C=C/C(C)=C/C=C/C(C)=C/C(=O)Oc2c(C)c(C)c3c(c2C)CC[C@@](C)(CCC[C@H](C)CCC[C@H](C)CCCC(C)C)O3)C(C)(C)CCC1 | 8.22% | – |
